In PubChem BioAssay (NCATS):
Records with an inconclusive call do not appear. Calls of active or inactive are those of the source. Calls come from the whole dose curve; as a rule, active = well fitted curve in the direction sought with a large enough effect; inconclusive = small, poorly fitted or top-dose-only effect, or another doubt; inactive = no such curve, though single readings can be large; an effect the other way counts as inactive or inconclusive.

Legend:
[1] = target: Glutathione peroxidase 1 (Homo sapiens) (UniProt P07203); test: Primary qHTS Assay for Inhibitors of Recombinant Selenoprotein Glutathione Peroxidase 1 (GPX1) (AID 1845191); note: nearly all actives have a fitted effect of over 65% in size; for activity, negative = inhibition: % is set by controls: 0 for no effect and ±100 for the full control effect
Glutathione peroxidase 1 (Homo sapiens), sequence (P07203 whole entry, looked up): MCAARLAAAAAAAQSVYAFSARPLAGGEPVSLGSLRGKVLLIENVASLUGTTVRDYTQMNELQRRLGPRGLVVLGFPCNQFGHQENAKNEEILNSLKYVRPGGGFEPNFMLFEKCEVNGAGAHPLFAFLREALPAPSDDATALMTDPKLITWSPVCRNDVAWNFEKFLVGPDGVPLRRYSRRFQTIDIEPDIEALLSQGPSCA
In short: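 10 nM GPX1 + cpd, 30 min RT; start w/ 1 mM GSH, 0.5 mM cumene hydroperoxide, 0.5 mM NADPH, 100 nM GR, 0.01% BSA; buffer 50 mM Tris-HCl pH 7.5, 2 mM EDTA, 150 mM NaCl; Fl 340/450, 0 & 15 min.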

[2] = target: Phospholipid hydroperoxide glutathione peroxidase GPX4 (Homo sapiens) (UniProt P36969); test: Primary qHTS Assay for Inhibitors of Recombinant Selenoprotein Glutathione Peroxidase 4 (GPX4) (AID 1845192); note: nearly all actives have a fitted effect of over 65% in size; for activity change, negative = inhibition: series mostly up to about 50 µM; % is set by controls: 0 for no effect and ±100 for the full control effect
Phospholipid hydroperoxide glutathione peroxidase GPX4 (Homo sapiens), sequence (P36969 whole entry, looked up): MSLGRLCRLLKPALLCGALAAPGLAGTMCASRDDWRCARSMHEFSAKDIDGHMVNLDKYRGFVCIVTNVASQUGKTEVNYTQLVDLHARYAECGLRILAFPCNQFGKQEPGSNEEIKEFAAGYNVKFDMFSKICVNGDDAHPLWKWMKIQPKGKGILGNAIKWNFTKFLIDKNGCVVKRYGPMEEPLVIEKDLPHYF
In short: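 NADPH consumption, followed by fluorescence at 340/450 nm between 0 and 15 min, reports GPX4 activity via coupled glutathione reductase (100 nM). Enzyme 200 nM was pre-exposed to compound 30 min; 0.5 mM cumene hydroperoxide and 1 mM GSH served as substrates.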

[3] = target: Luciferin 4-monooxygenase (Photinus pyralis) (UniProt P08659); test: Primary firefly luciferase (FLuc) qHTS assay for identification of artifact compounds. (AID 1845220); note: nearly all actives have a fitted effect of over 60% in size;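 for activity change, negative = inhibition: series mostly up to about 54 µM; plate controls were DMSO vehicle for no effect and no enzyme for full effect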
In short: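 Compounds sat 15 min at room temperature with 10 uM luciferin and 10 uM ATP (pH 7.6 Tris acetate). Firefly luciferase (10 nM final) was then added, and luminescence was read 5 min later. Data normalized to no-enzyme and DMSO controls were Hill-fitted.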

[4] = Primary fluorescence-based thiol-reactive (MSTI) qHTS assay for identification of artifact compounds. (AID 1845221);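 note: series mostly up to about 54 µM; thiol-reactive compounds lower the probe fluorescence signal; nearly all actives have a fitted effect of over 65% in size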
In short: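 Thiol-reactive compounds detected by quenching of 4 uM MSTI fluorescence (525/598 nm) after 1 h room-temperature dark incubation in PBS pH 7.4, 2% DMSO. qHTS titration; percent inhibition Hill-fitted against Acetyl-MSTI/MSTI controls.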

[5] = tested on: Nanoluciferase (engineered Oplophorus gracilirostris luciferase); test: Primary Nanoluciferase (NLuc) qHTS assay for identification of artifact compounds. (AID 1845222);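 note: series mostly up to about 54 µM; 0% = DMSO and -100% = no enzyme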
In short: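 Luminescence from secreted NLuc (filtered, 1:55-diluted S16 cell medium) read 5 min after Nano-Glo substrate; compounds preincubated 15 min, RT. Hill fits of inhibition normalized to DMSO and no-enzyme.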

OC[C@@]1(O)CO[C@@H](OC[C@H]2O[C@@H](OCc3ccccc3)[C@H](O)[C@@H](O)[C@@H]2O)[C@@H]1O
inactive: Potency [1] | Potency [2] | Potency [3] | Potency [4] | Potency [5]

COc1ccc(C2(O)c3ccccc3NC(=O)C2OC)cc1 (stereo not given)
inactive: Potency [1] | Potency [2] | Potency [3] | Potency [4] | Potency [5]

CC(=O)OC1C(O)C(C)(O)C(/C=C/C(=O)O)C2(C)CCCC(C)(C)C12 (stereo not given)
inactive: Potency [1] | Potency [2] | Potency [3] | Potency [4] | Potency [5]

CC1(C)C[C@@H]2[C@H](C1)[C@@]1(C)C[C@]13C(O)OC[C@]3(O)[C@H]2O (stereo not given in full)
inactive: Potency [1] | Potency [2] | Potency [3] | Potency [4] | Potency [5]

CC1=C(CC/C(C)=C/C(=O)O)[C@@]2(C)CCCC(C)(C)C2CC1=O (stereo not given in full)
inactive: Potency [1] | Potency [2] | Potency [3] | Potency [4] | Potency [5]

C[C@@H]1CC[C@]2(C(=O)O)CC[C@]3(C)C(=CCC4[C@@]5(C)C[C@@H](O)[C@H](O)[C@@](C)(CO)C5CC[C@]43C)C2[C@H]1C (stereo not given in full)
inactive: Potency [1] | Potency [2] | Potency [3] | Potency [4] | Potency [5]

Nc1ncnc2c1C(=O)N(c1ccc(C3CCC(CC(=O)O)CC3)cc1)CCO2 (stereo not given)
inactive: Potency [1] | Potency [2] | Potency [3] | Potency [4] | Potency [5]

C[C@@H]1O[C@@H](O[C@H]2[C@H](O)[C@@H](O)[C@H](OC(=O)[C@]34CCC(C)(C)C[C@H]3C3=CCC5[C@@]6(C)CC[C@H](O[C@@H]7O[C@H](C(=O)O)[C@@H](O)[C@H](O)[C@H]7O)C(C)(C)C6CC[C@@]5(C)[C@]3(C)CC4)O[C@@H]2CO)[C@H](O)[C@H](O)[C@H]1O (stereo not given in full)
inactive: Potency [1] | Potency [2] | activity change, negative = inhibition [3] -16.1% [at 11.6 µM] | activity change, negative = thiol reactive [4] 74.8% [at 11.5 µM] | activity, negative = inhibition [5] -3.67% [at 11.6 µM]

CCC(C)C(C(=O)O)N1Cc2c(OCC=C(C)C)c(C)c(OC)c(C(=O)O)c2C1=O (stereo not given)
inactive: Potency [1] | Potency [2] | Potency [3] | Potency [4] | Potency [5]

FC(F)(F)Oc1ccc(-c2ccc3nnc(C(F)(F)F)n3c2)cc1
inactive: Potency [1] | Potency [2] | Potency [3] | Potency [4] | Potency [5]

C/C=C(\C)C(=O)OC[C@H]1O[C@@H](O[C@H]2[C@@H](O[C@H]3O[C@H](CO)[C@@H](O)[C@H](O)[C@H]3O[C@@H]3O[C@H](CO)[C@@H](O)[C@H](O)[C@H]3O)O[C@H](COC(=O)/C(C)=C/C)[C@@H](O)[C@@H]2O)[C@H](O)[C@@H](O)[C@@H]1O
inactive: Potency [1] | Potency [2] | activity change, negative = inhibition [3] 3.78% [at 11.6 µM] | activity change, negative = thiol reactive [4] -18.3% [at 11.5 µM] | activity, negative = inhibition [5] -0.032% [at 11.6 µM]
